Screens (PubChem BioAssay)
Pf growth 48h: Primary qHTS for delayed death inhibitors of the malarial parasite plastid, 48 hour incubation; 5.9% of 310,000 active; Potency, µM (series often up to 28.7 µM), for inactives: top-dose activity change, negative = inhibition, hits mostly inhibitors; P. falciparum luciferase growth in erythrocytes, 48 h; AID 504832, 2011; note: % is set by controls: 0 for no effect and ±100 for the full control effect
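A one-generation exposure of luciferase-tagged malaria parasites in RPMI 1640/Albumax erythrocyte culture, 37 C and 5% CO2. Inhibition is inferred from decreased luminescence after adding detection reagent.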
Vaccinia mCherry: qHTS for Stage-Specific Inhibitors of Vaccinia Orthopoxvirus: mCherry Reporter Primary qHTS; AID 720579, 2013; Vaccinia virus mCherry reporter infection, fluorescence; Potency, µM (top dose mostly 36.5 µM), inactives show at the top dose activity change, negative = inhibition, actives largely listed as inhibitors; 0.63% of 310,000 active; calls by dose curve; tested in A549 cells; note: % is set by controls: 0 for no effect and ±100 for the full control effect; nearly all actives have a fitted effect of over 35% in size
NS1 inh: qHTS Assay for Inhibitors of Influenza NS1 Protein Function. AID 2326, 2010. 0.4% of 270,000 active. Potency, µM (series often up to 46.1 µM), for inactives: top-dose activity, positive = more growth; calls by dose curve; note: actives are rising curves; nearly all actives have a fitted effect of over 50% in size
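A cell-based growth assay was used: compounds that relieve NS1-induced slow growth of budding yeast raise OD600. Assay medium was yeast nitrogen base with ammonium sulphate and -URA supplement, pH 6.0, with 2% galactose.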
Vaccinia Venus: qHTS for Stage-Specific Inhibitors of Vaccinia Orthopoxvirus: Venus Reporter Primary qHTS; Vaccinia virus Venus reporter expression, fluorescence; Potency, µM (top dose mostly 36.5 µM), for inactives: at the highest dose activity change, negative = inhibition, usual class: inhibitors; 0.46% of 330,000 active; AID 720580, 2013; calls by dose curve; tested in A549 cells; note: % is set by controls: 0 for no effect and ±100 for the full control effect; nearly all actives have a fitted effect of over 30% in size
Pf growth 96h: Primary qHTS for delayed death inhibitors of the malarial parasite plastid, 96 hour incubation. P. falciparum luciferase reporter growth, 96 h. Potency, µM (doses to about 28.7 µM), without a hit: at the top dose activity change, negative = inhibition, most hits filed as inhibitors. 6.9% of 320,000 active; note: % is set by controls: 0 for no effect and ±100 for the full control effect
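Cell-based qHTS: luciferase-tagged P. falciparum in erythrocytes (2% hematocrit, 0.05% parasitemia final) incubated with compounds for 96 hours, 37 C, 5% CO2; luciferase detection reagent then added and luminescence measured.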
HCV inhibitor: qHTS Assay for Inhibitors of Hepatitis C Virus (HCV). Potency, µM (top dose mostly 41.8 µM), for inactives: top-dose activity change, negative = inhibition, hits mostly inhibitors. 3.4% of 340,000 active. Huh7.5.1 HCVcc-Cre infection, luciferase reporter, 44 h; note: % is set by controls: 0 for no effect and ±100 for the full control effect
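Infectious HCV cell culture screen: compound-treated cells (1,000/well, pre-plated 4 h) are infected with HCVcc-Cre at roughly 0.5 moi and grown 44 h. Infection is quantified by luciferase signal after 15 min substrate incubation at room temperature.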
* = called active by the depositor; i = inactive; ? = inconclusive; / = no result shown; ! = not confirmed by another sample; [ ] = remark or other dose. The list is not random: actives were taken first. Their share in the collection is about 11%. Unless noted, calls come from the whole dose curve; as a rule, active = well fitted inhibition curve with a large enough effect; inconclusive = small, poorly fitted or top-dose-only effect, or another doubt; inactive = no such curve, though single readings can be large or run the other way. Potency is the fitted concentration of half-maximal effect.

SMILES | Pf growth 48h | Vaccinia mCherry | NS1 inh | Vaccinia Venus | Pf growth 96h | HCV inhibitor
COc1ccc(OCC(=O)Nc2ccc(Cl)cc2)cc1 | 6% | i | -5% | 3% | -12% | -19%
Cc1cc(C)nc(SCCC(=O)Nc2ccc(F)cc2)n1 | ? | -8% | / | -12% | 4% | 32%
Nc1nc(CN2CCN(Cc3ccccc3)CC2)nc(Nc2ccccc2)n1 | ? | / | -4% | / | 13µM* | -2%
COc1ccc2cc(C(=O)N3CCCC(Nc4ccc(F)cc4)C3)n(C)c2c1 (stereo not given) | -4% | -18% | -5% | -16% | 5.9µM* | ?
COc1ccc(C(OCC(O)CN(C)C2CCCCC2)c2ccc(OC)cc2)cc1 (stereo not given) | ? | -22% | -4% | -15% | ? | -25%
COC(=O)N/N=C/c1c(C)c(C(=O)c2ccc(F)cc2)n2ccccc12 | -20% | i | 10% | -10% | ? | ?
CC12CCC(c3nnc(SCC(=O)Nc4cccc5ccccc45)nc31)C2(C)C (stereo not given) | -7% | / | -21% | / | ? | -10%
Cc1[nH]c(C)c(S(=O)(=O)N2c3ccccc3CC2C)c1C(=O)N1CCCCC1 (stereo not given) | -11% | / | -7% | / | 15µM* | 7%
COCCn1c(SCC(=O)N2CCOCC2)nc2ccccc2c1=O | -2% | 3% | 3% | 0% | -3% | -17%
CC1CCCCN1C(=O)CSc1nnc2c(n1)[nH]c1ccccc12 (stereo not given) | 1.7µM* | -15% | 0% | -9% | 12µM* | -25%
CCCN1C(=O)c2cc(C(=O)Nc3ccc(OC)c(OC)c3)ccc2C1Nc1ccc(OC)c(OC)c1 (stereo not given) | ? | -15% | / | -20% | 1% | ?
CC(=O)Nc1sc(C)c(C)c1CN1CCN(Cc2ccccc2)CC1 | ? | -7% | 1% | -12% | 4.1µM* | 12%
Cc1ccccc1C(=O)Oc1ccccc1C(=O)N1CCOCC1 | -13% | / | 1% | / | 8.3µM* | 12%
COc1ccc(Cl)cc1NC(=O)CSc1nc(NS(=O)(=O)c2ccccc2)cc(=O)[nH]1 | 0% | -4% | 13% | -7% | 8.3µM* | ?
O=C(CN1C(=O)S/C(=C/c2cccs2)C1=O)N1CCCC1 | 11% | -13% | / | 3% | -15% | -5%
CC(C)NC(=O)C(OC(=O)c1ccccc1)C(OC(=O)c1ccccc1)C(=O)O (stereo not given) | ? | i | 3% | -12% | ? | -5%
CC(=O)N/N=C/c1cc([N+](=O)[O-])ccc1OCCOc1ccccc1 | 2% | / | 6% | -7% | 6.6µM* | ?
O=C(O)c1cc2nc3c(c(C(F)(F)F)n2n1)CCCC3 | 12% | 12% | 1% | 3% | 1% | 15%
COc1ccccc1Cn1nnc2c(=O)[nH]c(C3CCN(C(=O)c4ccccc4Cl)CC3)nc21 | 9.3µM* | / | 2% | -15% | 3% | -16%
COc1ccc(CCNC(=O)CC2SC(=NCCc3ccccc3)NC2=O)cc1OC (stereo not given) | 13µM* | 0% | 14% | -13% | 9.3µM* | 4%
CO[C@H]1CN(C)C(=O)c2ccc(NC(=O)NC(C)C)cc2OC[C@H](C)NC[C@H]1C | / | -12% | / | -6% | / | /
CC(C)(C)c1ccc(C2=NC(=O)C(CC(=O)O)S2)cc1 (stereo not given) | 2.6µM* | i | -1% | -5% | 92% | 7%
CC(C)CCn1c(CN2CCN(C(=O)c3ccco3)CC2)nc2c1c(=O)n(C)c(=O)n2C | / | -1% | -15% | -9% | 6.6µM* | 4%
CC1=CC(C)C2COC(c3ccc[n+](C)c3)C1C2C (stereo not given) | 15µM* | -13% | 6% | -1% | ? | 34%
C/C(=N\Nc1nc2ccccc2s1)c1ccc2c(c1)OCO2 | 66% | i | 14% | -13% | 128% | ?
SMILES | Pf growth 48h | Vaccinia mCherry | NS1 inh | Vaccinia Venus | Pf growth 96h | HCV inhibitor
COc1ccc(NC(=O)CN(c2ccccc2F)S(=O)(=O)c2ccc(C)cc2)c(OC)c1 | ? | / | 6% | / | 1% | 11µM*
CCCSc1nnc(Cn2c(=O)sc3ccccc32)n1-c1ccccc1 | / | -12% | ? | -6% | 9% | -22%
COc1ccccc1N1CCN(Cc2ccc(F)cc2)CC1 | -2% | -29% | / | -8% | ? | -22%
Cc1ccc(S(=O)(=O)N2CCN(Cc3ccccc3Cl)CC2)cc1 | / | -1% | / | 2% | / | /
O=C(Nc1ccc(C(=O)N2CCOCC2)cc1)c1cc(-c2cccnc2)nc2ccc(Cl)cc12 | ? | -6% | 0% | -14% | -5% | 7.9µM*
O=C(CSc1ncccn1)N/N=C/c1cccc(OC2CSC2)c1 | 5% | / | / | / | 12µM* | 5%
COc1ccc(-c2csc(N(CCc3ccc(OC)c(OC)c3)C(=O)COc3ccccc3)n2)cc1 | 10µM* | / | ? | / | 11% | 4%
CCOC(=O)C1CCN(c2ncnc3c2nnn3Cc2ccccc2Cl)CC1 | -11% | 1% | -7% | -4% | 39% | 12%
O=C(NCCc1ccccc1)c1ccc(Cl)c(S(=O)(=O)N2CCCC2)c1 | -16% | / | -22% | / | 10µM* | 10µM*
CCOC(=O)c1cn(CC2CC2)c2cc(F)c(F)cc2c1=O | -18% | -5% | 4% | -15% | ? | 14µM*
CCc1cc(=O)oc2c(CNCc3ccccc3F)c(O)c(Cl)cc12 | 4% | / | -2% | / | 0% | 9%
COc1ccc(CN(C)CC(O)COc2ccc(-c3ccccc3)cc2)cc1OC (stereo not given) | ? | i | -5% | -26% | 0% | 7.1µM*
Cc1ccc(S(=O)(=O)N2CCCCC2)cc1NC(=O)COC(=O)c1cc[n+]([O-])cc1 | -13% | -13% | 9% | -8% | ? | -3%
CC(C)(C)C(=O)/C(=C\c1ccc([N+](=O)[O-])cc1)n1cncn1 | 12µM* | / | -38% | / | ? | 3.2µM*
Cc1cc(N2CCN(Cc3ccccc3)CC2)n2nc(C)c(-c3ccccc3)c2n1 | / | / | 3% | / | ? | ?
Cc1cc(C)nc(SCC(=O)Nc2ccc3c(c2)OCO3)n1 | 19% | i | 3% | -16% | ? | 7%
COc1ccc([C@H]2[C@H](C(=O)OC(C)(C)C)N3N=Cc4ccccc4C3C23C(=O)c2ccccc2C3=O)c(OC)c1 (stereo not given in full) | 2.9µM* | ? | 23% | -16% | 1µM* | 1%
COc1ccc(NC(=O)C(NC(=O)Cc2cccs2)c2ccccc2)cc1 (stereo not given) | 16% | -1% | 6% | -17% | 21% | 2%
O=C(Nc1ccc(F)cc1F)c1cc2c(=O)n3ccccc3nc2s1 | / | i | / | -16% | / | /
